We go through 56 molecules from PubChem BioAssay AID602396 (The Scripps Research Institute Molecular Screening Center, 2012).

Out of some 360,000 compounds screened, about 460 (0.13%) were called active. Shown is part of a subset that was picked to be rich in actives. A number with no mark means an inactive call.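 How the source made its calls: active means inhibition above the mean inhibition of all tested compounds plus 3 SD (cut at about 73% in these data); inactive means the rest.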

The term inhibition denotes the relative decrease from the control value, in per cent.

The target in the assay is Nuclear receptor subfamily 5 group A member 2 (Homo sapiens) (UniProt O00482). Put plainly: reduction of NR5A2-driven StAR reporter activity – cell-based, luminescence, HEK293T, StAR-luciferase reporter, primary screen (AID 602396).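 Further: 0% = DMSO wells and 100% = reporter-only cells lacking LRH-1.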 The conditions noted are these: LRH-1 transfected, 24 h, at 3.6 µM, stronger effect = higher value. On the technique in general: In a reporter assay the amount or activity of a reporter protein is the signal.
Sequence of Nuclear receptor subfamily 5 group A member 2 (Homo sapiens) (O00482 whole entry, looked up): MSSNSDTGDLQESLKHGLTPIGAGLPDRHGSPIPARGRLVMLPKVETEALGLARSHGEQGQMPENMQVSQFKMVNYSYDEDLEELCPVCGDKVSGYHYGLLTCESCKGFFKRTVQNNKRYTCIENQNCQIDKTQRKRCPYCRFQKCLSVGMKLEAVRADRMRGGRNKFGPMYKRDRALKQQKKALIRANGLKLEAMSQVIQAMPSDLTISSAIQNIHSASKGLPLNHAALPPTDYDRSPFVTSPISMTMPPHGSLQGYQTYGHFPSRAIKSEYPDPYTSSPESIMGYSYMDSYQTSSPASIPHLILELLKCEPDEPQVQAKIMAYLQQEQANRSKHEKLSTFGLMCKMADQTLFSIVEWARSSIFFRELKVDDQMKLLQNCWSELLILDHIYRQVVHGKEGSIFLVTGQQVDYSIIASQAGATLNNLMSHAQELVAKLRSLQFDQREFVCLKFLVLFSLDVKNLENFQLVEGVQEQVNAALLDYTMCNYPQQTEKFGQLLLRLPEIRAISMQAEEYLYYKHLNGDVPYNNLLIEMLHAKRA
Regarding `O=C(NCc1ccncc1)C1CCCN(S(=O)(=O)c2ccc(Br)cc2)C1` (stereo unspecified), the inhibition was 2.98%. Consider `Cn1c(N)cc(-c2ccc(F)cc2)c(C#N)c1=O`, for which the inhibition is 6%.

Turning to `Cn1c(N)c(C(=O)COC(=O)COc2ccc(Cl)cc2)c(=O)n(C)c1=O`, the inhibition is 4.34%.

On to `CCC1OC(C2CC2)CC2=C1C(=O)OC(C)(C)O2` (stereo unspecified), for which the inhibition was -31.2%. On to `CCCCCCNC(=O)O[C@]12C[C@@H](C(=O)OC)[C@@H](C(=O)OC)C[C@@]1(O)CN(S(=O)(=O)c1ccc(C)cc1)C2`, for which the inhibition was -18%. Take `COC1(C2=NCCN2)COc2ccccc2O1` (stereo unspecified): the inhibition was 15.1%. Take `O=C(NC(Nc1nc2ccc([N+](=O)[O-])cc2s1)(C(F)(F)F)C(F)(F)F)c1ccccc1`: the inhibition was 97.9% (active). Regarding `Cc1ccsc1C(=O)OCC(=O)c1cc(C)n(CC2CCCO2)c1C` (stereo unspecified), the inhibition was 80.7% (active). Regarding `CC(c1cccnc1)N(CCN(C)C)C(=O)Nc1ccc(Cl)c(Cl)c1` (stereo unspecified), the inhibition was -1.18%. Turning to `O=[N+]([O-])c1ccc2c(c1)C(O)n1nc(-c3ccccc3)nc1S2` (stereo unspecified), the inhibition is -9.43%. In the case of `CCn1nc(C)cc1C(=O)N1CCCC(C(=O)c2cccc(OC)c2)C1` (stereo unspecified), the inhibition is 6.22%.

In the case of `CCN(CC)C(=O)C1=C(C)N(Cc2ccccc2)C(=O)C(CC(=O)NC(c2ccccc2)c2ccccc2)C1` (stereo unspecified), the inhibition is -17.2%. Under `CC1CCCCC1NC(=O)CO/N=C/c1ccc(OC(F)F)cc1` (stereo unspecified) stands 6.95%; under `OCCCNc1nccc(-c2cc(Nc3cccc(Cl)c3)ncn2)n1`, 96.8% (active); under `NC(N)=N/N=C/c1ccc(OCc2ccc(Cl)cc2Cl)cc1`, -0.41%. Under `Nc1nc(SCC(=O)NNc2c(Cl)cc(Cl)cc2Cl)n[nH]1` stands 14.2%; under `COCCNC(=O)C1CCN(S(=O)(=O)c2ccc3c(c2)OCCO3)CC1`, 8.61%; under `CC12CN(NC(=O)c3ccc(Cl)cc3)C3(C#N)CC1CCC23C` (stereo unspecified), 8.96%. For the molecule `CSc1nnc(C2CCCN(CC(=O)Nc3ccccc3N3CCOCC3)C2)n1C(C)C` (stereo unspecified), the inhibition is -21.8%. Regarding `CCc1nc2c(OCc3ccc(F)c(F)c3)cccn2c1N(C)C(=O)c1ccco1`, the inhibition is -12.9%. Under `COc1ccc(SC[C@H](Cc2ccccc2)N2CCN(CCc3ccccc3)CCC2=O)cc1` stands -6.85%; under `COc1ccc(CCn2c(NN=C3CCCC3)nc3c2c(=O)[nH]c(=O)n3C)cc1`, 14%. Under `CCCOc1ccc(CN(CCO)CCO)cc1C(=O)OC` stands 23.4%; under `Cn1cnc(S(=O)(=O)N2C[C@@H](O)COC[C@@H]3O[C@H](CC(=O)NC4CCC4)CC[C@H]32)c1`, -18.2%; under `COc1ncnc2c1N=C1CC(C)(C)CC(N)=C1S2`, 22.7%.

In the case of `O=C(Nc1cccc(S(=O)(=O)N2CCCC2)c1)c1cncc(Br)c1`, the inhibition was -0.97%. Under `COc1ccc(N2C(=O)C(O)C2c2ccc(C)cc2)cc1` (stereo unspecified) stands -10%; under `CCC(=O)N(C)C(c1ccccc1Cl)c1nnnn1-c1c(C)cccc1C` (stereo unspecified), 1.16%. Under `O=C(CC(O)(C(F)(F)F)C(F)(F)F)Nc1ccc(Cl)c(Cl)c1` stands 100% (active); under `Cc1ccc(C(=O)COC(=O)CCN2C(=O)C3C4CC(C(Br)C4Br)C3C2=O)cc1` (stereo unspecified), -1.24%. For `Cc1cc(=O)cc(C)[nH]1`, the inhibition was 3.47%. Under `CCCNC(=O)C1(C)CCCN(C(=O)c2cccc(OC(C)=O)c2C)C1` (stereo unspecified) stands -0.02%; under `c1ccc(-c2nccc(-c3ccc(-n4cnc5ccccc54)cc3)n2)nc1`, 5.78%; under `CN(C)CCCn1c(N)c(C#N)c2nc(C#N)c(C#N)nc21`, -20%. Regarding `COC(=O)c1ccc(CSc2ccc(S(=O)(=O)N3CCCCC3)cn2)cc1`, the inhibition was 0.83%.

For `Cc1c(Cl)cnc(NC(=O)COC(=O)C2CCCC2)c1Cl`, the inhibition is 1.2%. For the molecule `O=C(CN1CCN(S(=O)(=O)c2ccc3ccccc3c2)CC1)NC(=O)NC1CCCCC1`, the inhibition was 14.8%. Under `O=C(O)COc1nsnc1N1CCOCC1` stands -2.76%. `Cc1cc(C(=O)NNC(=O)CCC2CCCCC2)c(C)o1`: the inhibition is 2.29%. As for `CC(C)=NN1C(=O)c2ccccc2NC1(C)C`, the inhibition was -62.5%. In the case of `Cn1cc(CNC(=O)c2ccc(OC3CCN(Cc4ccccn4)CC3)cc2)cn1`, the inhibition was 16.2%. On to `CCOCCCNC(=O)C(NC(=O)c1ccc(=O)[nH]c1)c1ccc(Cl)cc1` (stereo unspecified), for which the inhibition is 11.9%. Under `CCn1ccnc1CN1CCCC(C(=O)c2ccc3c4c(cccc24)CC3)C1` (stereo unspecified) stands 4.32%; under `COc1ccccc1-n1ccnc(SCC(=O)NC2CCCCC2)c1=O`, 1.62%.

Consider `COC(=O)C(C(=O)Nc1cccc(Cl)c1C)C1CCCC1` (stereo unspecified), for which the inhibition is 1.94%. Regarding `CC1(C)C(=O)C2(CCCCC2)C(=O)OC1c1cccs1` (stereo unspecified), the inhibition is 5.23%. Under `CCOC(=O)c1sc(N(Cc2ccccc2)C(=O)CN2C(=O)CN(C)C2=O)nc1C` stands -6.11%. Regarding `O=C(Nc1nnc(CCN2CCCCC2)s1)c1cccc(Cl)c1`, the inhibition was 0.75%.

As to `CCOc1ccc(Br)cc1S(=O)(=O)Nc1cccc(S(=O)(=O)N(CC)CC)c1`, the inhibition is -37.2%. In the case of `O=C(Nc1c2c(nn1-c1cccc(Cl)c1)CS(=O)(=O)C2)c1cccs1`, the inhibition was 17.8%. Turning to `COc1ccc(Cn2c(-c3ccc(Cl)cc3)c[n+]3ccccc23)cc1`, the inhibition is -37.2%. With `CC1CC(c2ccccc2)n2nc(NC(=O)c3cccs3)nc2N1` (stereo unspecified), the inhibition is 5.57%. Under `COc1ccc(S(=O)(=O)N2CCCCC2)cc1NC(=O)C1CC(=O)N(c2ccc3c(c2)OCCO3)C1` (stereo unspecified) stands 8.99%; under `O=C(NCCOc1cccnc1)c1ccc(OC2CCN(Cc3ccccn3)CC2)cc1`, 90.4% (active); under `CC(C)N(C)C(=O)CCc1nnc(CCc2c[nH]c3ccccc23)o1`, 18.1%. Turning to `CCNS(=O)(=O)c1ccc(CCC(=O)N2CCN(c3cc(Cl)ccc3C)CC2)cc1`, the inhibition is -4.58%.
